Source: publication PMC5540273 (PLoS ONE, 2017)
Where “and” joins values, the source holds several entries; their conditions need not be identical. Equal entries are not always repeated. Where two headings read alike, the source gives them in different places.

How the values were obtained:
[1] = system: T1, RSK2(Kin.Dom.2-C-terminal); conditions: n = 1
T1 construct: gene RPS6KA3

[2] = system: T2, RSK3(Kin.Dom.1-N-terminal); conditions: n = 1
T2 construct: gene RPS6KA2

[3] = system: T3, RSK3(Kin.Dom.2-C-terminal); conditions: n = 1
T3 construct: gene RPS6KA2

[4] = system: T4, RSK4(Kin.Dom.1-N-terminal); conditions: concentration: 1 μM, replicates: in singlicate; n = 1
T4 construct: gene RPS6KA6

[5] = system: T5, RSK4(Kin.Dom.2-C-terminal); conditions: n = 1
T5 construct: gene RPS6KA6

S6K1 = conditions: n = 1
SBK1 = conditions: n = 1
SGK2 = conditions: concentration: 1 μM, replicates: in singlicate; n = 1
SGK3 = conditions: n = 1
SGK = conditions: concentration: 1 μM, replicates: in singlicate; n = 1
SIK2 = conditions: n = 1
SIK = conditions: concentration: 1 μM, replicates: in singlicate; n = 1
SLK = conditions: n = 1
SNARK = system: T6, SNARK; conditions: n = 1
T6 construct: gene NUAK2

SNRK = conditions: concentration: 1 μM, replicates: in singlicate; n = 1
SRC = conditions: n = 1
SRMS = conditions: concentration: 1 μM, replicates: in singlicate; n = 1
SRPK1 = conditions: n = 1
SRPK2 = conditions: concentration: 1 μM, replicates: in singlicate; n = 1
SRPK3 = conditions: concentration: 1 μM, replicates: in singlicate; n = 1
[6] = concentration: 1 μM, replicates: in singlicate
[7] = concentration: 1 μM,replicates: in singlicate, 1 µM
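Further: KINOMEscan kinase panel screen.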

Cn1ccc2ncnc(Oc3cccc(C(=O)Nc4ccccc4)c3)c21
%Inh [1, 6]: 0%
%Inh [2, 6]: 0%
%Inh [3, 6]: 13%
%Inh [4]: 14%
%Inh [5, 6]: 0%
%Inh (S6K1; [6]): 0%
%Inh (SBK1; [6]): 0%
%Inh (SGK2): 2%
%Inh (SGK3; [6]): 26%
%Inh (SGK): 0%
%Inh (SIK2; [6]): 5%
%Inh (SIK): 15%
%Inh (SLK; [6]): 13%
%Inh (SNARK; [6]): 23%
%Inh (SNRK): 9%
%Inh (SRC; [6]): 0%
%Inh (SRMS): 0%
%Inh (SRPK1; [6]): 0%
%Inh (SRPK2): 0%
%Inh (SRPK3): 0%

O=C(Nc1n[nH]c2cc(-c3cccc(F)c3F)ccc12)C1CC1 [SB-733894]
%Inh [1, 6]: 0%
%Inh [2, 6]: 52%
%Inh [3, 6]: 0%
%Inh [4]: 0%
%Inh [5, 6]: 0%
%Inh (S6K1; [6]): 22%
%Inh (SBK1; [6]): 11%
%Inh (SGK2): 29%
%Inh (SGK3; [6]): 12%
%Inh (SGK): 32%
%Inh (SIK2; [6]): 0%
%Inh (SIK): 0%
%Inh (SLK; [6]): 0%
%Inh (SNARK; [6]): 1%
%Inh (SNRK): 3%
%Inh (SRC; [6]): 0%
%Inh (SRMS): 3%
%Inh (SRPK1; [6]): 44%
%Inh (SRPK2): 22%
%Inh (SRPK3): 5%

CSc1nn2c(=O)cc(N3CCOCC3)nc2n1Cc1cccc(C(F)(F)F)c1C [GSK2363608]
%Inh [1, 7]: 0% and 5%
%Inh [2, 7]: 0% and 16%
%Inh [3, 7]: 10% and 0%
%Inh [4]: 0%
%Inh [5, 7]: 3% and 0%
%Inh (S6K1; [7]): 3% and 10%
%Inh (SBK1; [7]): 1% and 2%
%Inh (SGK2): 0%
%Inh (SGK3; [7]): 6% and 4%
%Inh (SGK): 0%
%Inh (SIK2; [7]): 4% and 0%
%Inh (SIK): 0%
%Inh (SLK; [7]): 20% and 3%
%Inh (SNARK; [7]): 18% and 0%
%Inh (SNRK): 0%
%Inh (SRC; [7]): 3% and 0%
%Inh (SRMS): 0%
%Inh (SRPK1; [7]): 34% and 16%
%Inh (SRPK2): 0%
%Inh (SRPK3): 0%

COc1ccc2nc(-c3cccc(C)n3)nc(Nc3ccncc3)c2c1 [GSK204919]
%Inh [1, 6]: 19%
%Inh [2, 6]: 19%
%Inh [3, 6]: 0%
%Inh [4]: 0%
%Inh [5, 6]: 26%
%Inh (S6K1; [6]): 1%
%Inh (SBK1; [6]): 21%
%Inh (SGK2): 0%
%Inh (SGK3; [6]): 0%
%Inh (SGK): 0%
%Inh (SIK2; [6]): 2%
%Inh (SIK): 0%
%Inh (SLK; [6]): 9%
%Inh (SNARK; [6]): 0%
%Inh (SNRK): 0%
%Inh (SRC; [6]): 5%
%Inh (SRMS): 0%
%Inh (SRPK1; [6]): 26%
%Inh (SRPK2): 0%
%Inh (SRPK3): 16%

Cc1nnc(-c2ccc3occ(-c4ccc(S(C)=O)cc4)c3c2)[nH]1 (stereo not shown)
%Inh [1, 6]: 5%
%Inh [2, 6]: 0%
%Inh [3, 6]: 7%
%Inh [4]: 0%
%Inh [5, 6]: 36%
%Inh (S6K1; [6]): 4%
%Inh (SBK1; [6]): 0%
%Inh (SGK2): 5%
%Inh (SGK3; [6]): 17%
%Inh (SGK): 1%
%Inh (SIK2; [6]): 19%
%Inh (SIK): 7%
%Inh (SLK; [6]): 50%
%Inh (SNARK; [6]): 11%
%Inh (SNRK): 0%
%Inh (SRC; [6]): 9%
%Inh (SRMS): 0%
%Inh (SRPK1; [6]): 27%
%Inh (SRPK2): 0%
%Inh (SRPK3): 0%
